The whole screen tested about 360,000 compounds, of which about 16,000 (4.4%) were called active. A call without a number means that no potency is given here. Inconclusive results (about 9%) are left out. The call rests on the fitted dose curve; in most records, active means well fitted inhibition curve with a large enough effect; inconclusive means small, poorly fitted or top-dose-only effect; inactive means no such curve, though single readings can be large or run the other way. Only a selection was taken, and actives are over-represented in it overall.
Potency means the concentration at half of the fitted maximal effect.

Bromodomain adjacent to zinc finger domain protein 2B (Homo sapiens), sequence (Q9UIF8 whole entry, looked up, the tested form may be a part): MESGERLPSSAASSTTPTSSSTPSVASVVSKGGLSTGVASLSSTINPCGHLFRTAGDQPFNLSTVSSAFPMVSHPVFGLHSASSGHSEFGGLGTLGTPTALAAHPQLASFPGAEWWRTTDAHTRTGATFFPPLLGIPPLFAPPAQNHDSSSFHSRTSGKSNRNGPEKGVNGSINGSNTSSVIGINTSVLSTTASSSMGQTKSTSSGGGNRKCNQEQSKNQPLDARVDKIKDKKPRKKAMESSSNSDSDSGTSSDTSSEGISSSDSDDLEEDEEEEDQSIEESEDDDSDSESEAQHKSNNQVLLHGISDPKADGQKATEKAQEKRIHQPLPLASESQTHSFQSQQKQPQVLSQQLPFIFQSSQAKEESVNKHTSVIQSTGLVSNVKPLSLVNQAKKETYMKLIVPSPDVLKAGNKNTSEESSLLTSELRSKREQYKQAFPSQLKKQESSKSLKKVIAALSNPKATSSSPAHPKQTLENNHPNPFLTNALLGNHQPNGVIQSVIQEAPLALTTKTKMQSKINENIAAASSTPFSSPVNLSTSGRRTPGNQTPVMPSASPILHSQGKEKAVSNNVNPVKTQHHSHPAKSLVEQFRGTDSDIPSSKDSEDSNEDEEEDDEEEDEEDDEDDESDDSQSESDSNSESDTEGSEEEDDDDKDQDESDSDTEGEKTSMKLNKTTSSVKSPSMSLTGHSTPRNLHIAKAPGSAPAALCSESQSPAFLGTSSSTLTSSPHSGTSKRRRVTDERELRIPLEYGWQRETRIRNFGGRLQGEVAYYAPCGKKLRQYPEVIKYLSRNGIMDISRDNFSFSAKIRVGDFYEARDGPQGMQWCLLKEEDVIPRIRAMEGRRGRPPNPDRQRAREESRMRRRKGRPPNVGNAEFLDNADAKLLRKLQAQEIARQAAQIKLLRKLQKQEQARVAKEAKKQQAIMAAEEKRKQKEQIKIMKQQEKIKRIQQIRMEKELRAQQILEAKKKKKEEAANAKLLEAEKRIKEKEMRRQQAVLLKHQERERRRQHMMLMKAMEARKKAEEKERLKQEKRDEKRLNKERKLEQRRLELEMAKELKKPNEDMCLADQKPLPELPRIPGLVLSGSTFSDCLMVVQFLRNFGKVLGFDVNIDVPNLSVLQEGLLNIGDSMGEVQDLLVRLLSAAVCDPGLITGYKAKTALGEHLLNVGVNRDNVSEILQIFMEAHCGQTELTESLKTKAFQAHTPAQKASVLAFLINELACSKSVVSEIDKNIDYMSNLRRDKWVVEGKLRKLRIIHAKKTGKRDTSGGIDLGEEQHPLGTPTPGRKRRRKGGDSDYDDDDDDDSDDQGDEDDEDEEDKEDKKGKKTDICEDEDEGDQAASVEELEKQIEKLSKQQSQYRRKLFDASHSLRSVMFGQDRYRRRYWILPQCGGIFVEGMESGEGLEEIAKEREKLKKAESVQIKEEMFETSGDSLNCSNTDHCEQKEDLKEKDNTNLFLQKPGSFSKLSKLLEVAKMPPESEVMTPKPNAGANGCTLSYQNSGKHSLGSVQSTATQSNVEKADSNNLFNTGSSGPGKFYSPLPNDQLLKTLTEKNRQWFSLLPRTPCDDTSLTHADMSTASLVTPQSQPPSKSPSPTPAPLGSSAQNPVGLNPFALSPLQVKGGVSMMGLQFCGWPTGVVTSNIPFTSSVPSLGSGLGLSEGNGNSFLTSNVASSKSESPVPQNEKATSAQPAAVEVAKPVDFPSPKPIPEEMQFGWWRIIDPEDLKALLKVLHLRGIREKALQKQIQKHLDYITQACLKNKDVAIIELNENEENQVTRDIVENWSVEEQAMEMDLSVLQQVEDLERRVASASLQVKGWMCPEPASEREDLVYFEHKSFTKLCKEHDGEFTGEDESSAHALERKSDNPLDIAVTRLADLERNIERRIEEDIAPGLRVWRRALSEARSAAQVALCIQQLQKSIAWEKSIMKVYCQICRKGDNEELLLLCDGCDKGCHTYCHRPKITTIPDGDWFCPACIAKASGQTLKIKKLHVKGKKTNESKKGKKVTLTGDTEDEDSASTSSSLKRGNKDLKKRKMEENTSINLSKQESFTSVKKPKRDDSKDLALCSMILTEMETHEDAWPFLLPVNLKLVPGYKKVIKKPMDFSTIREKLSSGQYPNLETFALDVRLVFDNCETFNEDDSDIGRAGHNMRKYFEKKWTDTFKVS

The experiment concerns the target Bromodomain adjacent to zinc finger domain protein 2B (Homo sapiens) (UniProt Q9UIF8). Put plainly: qHTS Assay for Inhibitors of BAZ2B. Further: nearly all actives have a fitted effect of over 60% in size. Conditions: AlphaScreen BAZ2B-H3K14Ac peptide displacement; series mostly up to 114 µM. The gist of the method: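 In this displacement format the biotinylated H3(5-23) peptide acetylated at Lys14 serves as ligand at 50 nM, with BAZ2B at 50 nM in PBS pH 7.4 containing 0.01% Tween-20. Donor and acceptor beads are 10 ug/mL final.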
In general terms: In qHTS, concentration-response curves come from the screen itself.
Consider `COc1ccc(NC(=O)CCCN2C(=O)CCn3nc(-c4cn(C)c5ccccc45)cc32)cc1OC`, for which the Potency result was “inactive”.

On to `Cc1cccc(C)c1-n1c(C)cc(/C=C2\C(=O)NN(c3ccccc3)C2=O)c1C`, for which the Potency is 14.1 µM (active).

On to `CCN(CC)CCOCCOc1ccc(Cl)c2ccccc12`, for which the Potency is 79.4 µM (active). The entry for `Cc1ccc(S(=O)(=O)Oc2ccc(/C=N/NC(=O)c3ccncc3)cc2)cc1` is “inactive”; for `COc1ccc(CNC(=O)CS(=O)Cc2nc(-c3cccc(C)c3)oc2C)cc1` (stereo not drawn) it is “inactive”; for `Cc1cccc(COc2ccccc2/C=N/Nc2ccc([N+](=O)[O-])cc2)c1` it is “inactive”. The figure for `O=C(Cc1ccccc1)NC(=S)Nc1ccc(N2CCCCC2)cc1` is 12.6 µM (active). Take `Cc1cc(C)cc(Nc2ncnc3onc(-c4ccc(F)cc4)c23)c1`: the Potency entry is “inactive”. On to `Cc1ccccc1CSc1nc2c([nH]c3ccccc32)c(=O)n1C`, for which the Potency entry was “inactive”. With `CCOC(=O)c1[nH]c(C)c(CCC(=O)N2CCN(c3ccccc3)CC2)c1C`, the Potency entry is “inactive”. In the case of `Cc1ccc(C)c(Cn2c(C(=O)O)c(CNCc3cccs3)c3ccccc32)c1`, the Potency result was “inactive”. On to `COc1ccc(N(Cc2ccc(N(C)C)cc2)C(=O)c2ccc(S(C)(=O)=O)cc2)cc1`, for which the Potency was 39.8 µM (active). Next, `Cc1ccc(C(C)C)cc1OCC(=O)Nc1ccccc1N1CCCC1`: “inactive”; `O=C(Cc1ccc(S(=O)(=O)N2CCOCC2)s1)NCCC(c1ccccc1)c1ccccc1`: “inactive”. Take `Oc1cc2c(cc1O)CN(C(=S)NCCc1ccc(Cl)cc1)CCC2`: the Potency was 44.7 µM (active). Regarding `COc1ccc(CCNC(=O)c2c3c(nc4ccccc24)C(=O)N(C2CCCCC2)C3)cc1OC`, the Potency entry is “inactive”. For `COc1ccc(NC(=O)c2ccc3nc(CCc4ccccc4)oc3c2)c(OC)c1`, the Potency result was “inactive”.

`Cc1ccc(CNC(=O)CSc2c3c(nc4cc(Cl)ccc24)CCCC3)cc1`: the Potency result is “inactive”.

For the compound `COC(=O)c1cccc(NC(=O)c2cccc(N3C(=O)CCC3=O)c2)c1`, the Potency entry is “inactive”. As for `COc1ccc(NC(=O)CSc2nc3ccccc3n2CC(=O)N2CCCCC2C)cc1` (stereo not drawn), the Potency entry was “inactive”.

For the compound `COCCN1C(=O)N[C@@H](c2ccccc2)C(C(=O)OC)=C1C`, the Potency result is “inactive”. As for `Cc1ccc(OCCSc2nc(-c3cccs3)nc3cc(=O)[nH]n23)cc1Cl`, the Potency is 50.1 µM (active).

Turning to `O=C(COC(=O)c1ccc(F)cc1F)Nc1ncccn1`, the Potency is 50.1 µM (active). Regarding `Cc1cc(C)cc(-n2ccnc2SCC(=O)Nc2nc3ccccc3s2)c1`, the Potency entry is “inactive”. As to `Cc1cccc(C)c1-n1ncc(C(=O)NCCCN2CCCCC2)c1C1CCN(C(=O)OC(C)(C)C)CC1`, the Potency result is “inactive”. In the case of `Brc1ccccc1C1Nc2cccc3cccc(c23)N1`, the Potency was 44.7 µM (active). Consider `CC(=O)N1CCc2cc(Br)cc(S(=O)(=O)CCC(=O)NCCc3ccc(Cl)cc3)c21`, for which the Potency result was “inactive”. Next, `COc1ccc(C2C(C(C)=O)=C(O)C(=O)N2Cc2cccnc2)cc1` (stereo not drawn): “inactive”; `Cc1noc(C)c1/C=N/Nc1ccc2ccccc2n1`: “inactive”.

As for `COc1cccc(N2CC(C(=O)Nc3c(C)cccc3C)CC2=O)c1` (stereo not drawn), the Potency entry is “inactive”.

As for `COc1ccccc1CNC(=O)C(Cc1ccccc1)NS(=O)(=O)c1ccc2c(c1)oc(=O)n2C` (stereo not drawn), the Potency result is “inactive”. Turning to `Cc1cc(C)c2oc(-c3cccc(NC(=O)c4cccc(F)c4)c3C)nc2c1`, the Potency result was “inactive”. Turning to `Cc1cccc(-n2cnc(C(=O)Nc3cccnc3)c2)n1`, the Potency entry is “inactive”. The entry for `Cc1oc(-c2ccccc2F)nc1CS(=O)CC(=O)NCCN1CCCCC1C` (stereo not drawn) is “inactive”. With `O=C(Cn1c(=O)n(-c2ccc(F)cc2)c(=O)c2sc3ccccc3c21)NC1CCCC1`, the Potency entry was “inactive”. For the compound `O=C(Nc1ncccc1O)c1ccc(C(=O)c2ccccc2)cc1`, the Potency result was “inactive”.

Take `Cc1cc(=O)n(C)c(=O)n1CCCNc1ccccc1`: the Potency is 50.1 µM (active). For `C#CCOCCOCCOCCNc1nc(N2CCN(C(=O)[C@H](CCC(=O)O)n3cc(C(N)CO)nn3)CC2)nc(N2CCN(C(=O)[C@H](CCCCN)n3cc(C(N)CC(C)C)nn3)CC2)n1` (stereo partly drawn), the Potency is 44.7 µM (active).

As for `CCn1c(SCc2cccc(C(=O)O)c2)nnc1-c1ccc(Cl)cc1`, the Potency entry is “inactive”. As to `CCOc1cc(CNn2c(C)nnc2SCC(=O)NC(C)(C)C)ccc1OCC(=O)NC(C)(C)C`, the Potency entry is “inactive”. The entry for `Cc1ccc(-c2cn3c(n2)sc2cc(C(=O)NCCCc4ccccc4)ccc23)cc1` is “inactive”; for `Cc1ccc(S(=O)(=O)N2CCN(CC(=O)N/N=C/c3cc([N+](=O)[O-])ccc3Cl)CC2)cc1` it is “inactive”. For the compound `COCCNC(=O)/C(C#N)=C/c1cccc(OCc2ccccc2)c1`, the Potency result was “inactive”. With `C#CCOCCOCCOCCNc1nc(N2CCN(C(=O)[C@H](Cc3ccc(O)cc3)n3cc(C(N)CC(C)C)nn3)CC2)nc(N2CCN(C(=O)[C@H](CCC(=O)O)n3cc(C(N)[C@H](C)CC)nn3)CC2)n1` (stereo partly drawn), the Potency was 70.8 µM (active). On to `COc1cccc(C2/C(=C(/O)c3ccc(F)cc3)C(=O)C(=O)N2CCN(C)C)c1` (stereo not drawn), for which the Potency result was “inactive”.

Consider `Cc1cc(C)c(NC(=O)CN2C(=O)c3cccnc3Oc3ccc(Cl)cc32)c(C)c1`, for which the Potency entry is “inactive”. For the compound `COc1cc(C(=O)N2CCN(c3ccc(Nc4ccc(C)cc4)nn3)CC2)cc(OC)c1OC`, the Potency entry is “inactive”. The figure for `CCCCN1C(=O)/C(=C2/C=CC=CN2C)SC1=S` is 44.7 µM (active); for `CCOC(=O)C1CCCN(C(=O)c2ccc3c(c2)sc2nc(-c4ccc(CC)cc4)cn23)C1` (stereo not drawn) it is “inactive”. The entry for `CC1CCCN(CC(O)COCc2ccccc2)C1` (stereo not drawn) is “inactive”. Consider `Cc1ccc(C(=O)CC2(O)C(=O)N(CCc3ccccc3)c3ccc(Br)cc32)cc1` (stereo not drawn), for which the Potency result was “inactive”. With `CC1CCCN(c2nc3c(S(=O)(=O)c4ccc(C(C)C)cc4)nnn3c3ccsc23)C1` (stereo not drawn), the Potency result was “inactive”.

`CSC(=S)N/N=C/c1c[nH]c2ccccc12`: the Potency was 35.5 µM (active).

For the compound `COc1ccc(NCc2nnc(SCc3ccccc3)n2-c2ccc(OC)cc2)cc1`, the Potency is 50.1 µM (active). As for `O=S(=O)(c1ccc(NC(=S)NN=C(C2CC2)C2CC2)cc1)N1CCOCC1`, the Potency result is “inactive”. For `O=C(c1ccc(C(F)(F)F)cc1)N1CCC(c2nc(-c3ccc(S(=O)(=O)N4CCCC4)cc3)no2)CC1`, the Potency entry was “inactive”. Take `O=C(CCCN1C(=O)/C(=C\c2ccco2)SC1=S)Nc1cccc2ccccc12`: the Potency is 44.7 µM (active).

Consider `O=[N+]([O-])c1ccc(N/N=C2/CCCCC2c2ccccn2)c([N+](=O)[O-])c1` (stereo not drawn), for which the Potency is 31.6 µM (active). As for `COCCCn1c(Cc2csc(Nc3cccc(Cl)c3)n2)nnc1SCC(=O)OC1CCCCC1`, the Potency was 39.8 µM (active). On to `NS(=O)(=O)c1cccc(NC(=O)CN2CCCc3ccccc32)c1`, for which the Potency result is “inactive”. On to `CCC1=Nc2cc(C(=O)NCC(C)c3ccccc3)ccc2Sc2ccc(C)cc21` (stereo not drawn), for which the Potency entry was “inactive”. The entry for `Cc1ccc(Cn2c(=O)n(-c3ccc(C)cc3)c(=O)c3c2c2cc(C)ccc2n3C)cc1` is “inactive”; for `CCn1c(SCC(=O)Nc2ccc3c(c2)OCCO3)nnc1-c1ccncc1` it is “inactive”; for `CCN(CC)c1ccc(NC(=O)CN2C(=O)NC3(CCc4ccccc43)C2=O)cc1` (stereo not drawn) it is “inactive”.

In the case of `Cc1ccccc1C(=O)Nc1sc2c(c1C(=O)N1CCC(C)CC1)CCCC2`, the Potency entry is “inactive”. As for `COc1ccc2c(c1)C=C(C(=O)NCc1cc(Br)ccc1OC)CO2`, the Potency entry was “inactive”.

Take `CCCCN(CC)CCCNC(=O)c1nn(C)c2c1CS(=O)(=O)c1ccccc1-2`: the Potency entry was “inactive”.

In the case of `O=C(C1CCC1)N1CCN(c2ccccc2)CC1`, the Potency entry is “inactive”. `CCCN(CCC)c1ccc(C(O)c2nnc(-c3ccccc3)o2)cc1` (stereo not drawn): the Potency is 31.6 µM (active). Take `COc1ccc(OC)c(-c2csc(NC(=O)COC(=O)C3CC3)n2)c1`: the Potency result is “inactive”.

With `Cc1ccc(Cl)cc1NC(=O)CSc1nc2ccccc2nc1Cc1ccccc1`, the Potency entry is “inactive”. Consider `O=c1[nH]n2c(=O)c3c([nH]c2c1N=Nc1ccccc1)CCC3`, for which the Potency is 39.8 µM (active). Turning to `COc1cccc(C(=O)Nc2ccc3nc4n(c(=O)c3c2)CCCCC4)c1`, the Potency entry is “inactive”. As for `CC(C)=C(NC(=O)c1ccccc1)C(=O)N/N=C(\C)c1ccccc1O`, the Potency entry is “inactive”.

For `COc1ccc(N2CCN(c3ccc([N+](=O)[O-])cc3Cl)CC2)cc1`, the Potency is 10 µM (active). Next, `Cc1ccc(NC(=O)CC2S/C(=N/N=C3\CCCc4ccccc43)NC2=O)cc1` (stereo not drawn): “inactive”; `COc1cccc(NC(=S)NCc2ccccn2)c1`: “inactive”; `Cc1cc(C)c(/C=C/c2onc(C)c2S(=O)(=O)N2CCC(C(=O)Nc3ccc(Cl)cc3C)CC2)c(C)c1`: “inactive”. Next, `COc1cccc(C2C(C(=O)Nc3ccc(C)cc3C)=C(C)Nc3c(C(=O)Nc4ccccc4)cnn32)c1` (stereo not drawn): “inactive”; `CCC(CC)c1nnc(NC(=O)C2=COCCO2)s1`: “inactive”. Take `CCOC(=O)N1CCN(C(c2cccnc2)c2ccc3cccnc3c2O)CC1` (stereo not drawn): the Potency was 15.8 µM (active). Take `COc1cc(NC(=O)c2cc3ccc4cccnc4c3[nH]2)cc(OC)c1OC`: the Potency result is “inactive”. `O=C(NC1CCCCC1)C1CCCN(S(=O)(=O)c2ccc(Br)s2)C1` (stereo not drawn): the Potency result is “inactive”. Next, `Cc1cn(C)c(CC(=O)NCc2ccc(Cl)cc2)c1C(=O)O`: “inactive”. The entry for `COc1ccc(OCC(=O)Nc2cccc(C(=O)OCc3cc(=O)n4nc(C)sc4n3)c2)cc1` is “inactive”; for `CC(C)C(c1nnnn1Cc1ccccc1)N1CCC(C(N)=O)CC1` (stereo not drawn) it is “inactive”. Consider `Cc1ccc(CN(C(=O)COc2ccc(Cl)cc2C)C2CCS(=O)(=O)C2)o1` (stereo not drawn), for which the Potency entry was “inactive”.

As for `COC(=O)CCCC1=CC2=CC(=O)C(C)(OC(=O)c3cccs3)C(=O)C2=CN1CC1CC1` (stereo not drawn), the Potency result was “inactive”.

As to `COc1ccc(-c2csc(NC(=O)COC(=O)Cc3ccc(Cl)cc3Cl)n2)cc1`, the Potency entry was “inactive”. Take `COc1ccc(CCNC(=O)c2cc3cccc4c3n2CC(C)S4)c(OC)c1OC` (stereo not drawn): the Potency entry was “inactive”. Turning to `CC(=O)c1c(C)n(-c2ccc(C)cc2)c2ccc(O)cc12`, the Potency result was “inactive”. Turning to `O=C(Nc1ccc(-c2nc3cc(NC(=O)c4ccccc4Cl)ccc3o2)cc1)c1ccccc1Cl`, the Potency entry is “inactive”.

Consider `CSc1ccc(CCNC(=O)c2cc(C)nc3c2c(C)nn3-c2cccc(F)c2)cc1`, for which the Potency result was “inactive”. Consider `CCCN(C(=O)Cn1cc(S(=O)(=O)N2CCN(c3ccccc3F)CC2)c2ccccc2c1=O)c1cccc(C)c1`, for which the Potency result is “inactive”. The entry for `CC(=O)c1cc(-c2ccccc2)n(CC(=O)NC2CCCCC2)c1C` is “inactive”; for `O=C(CNS(=O)(=O)c1cccs1)N1CCN(c2ccccc2Cl)CC1` it is “inactive”; for `COc1cccc(C(=O)NC2(C(F)(F)F)C(=O)Nc3c2c(=O)[nH]c(=O)n3-c2ccc(C)cc2)c1` (stereo not drawn) it is “inactive”. On to `CCOc1ccccc1CNC(=O)Nc1cn(CC(C)C)c(=O)c2ccccc12`, for which the Potency entry was “inactive”.

Source of the values: PubChem BioAssay AID504333 (National Center for Advancing Translational Sciences (NCATS), 2011).
